{"source": "PubChem BioAssay AID2629", "about": "(Broad Institute, 2010)", "note": "Values joined by “and” are separate entries in the source; they are usually repeats but may differ in a detail not shown here. Identical values can stand only once. About 1,900 (0.59%) of roughly 320,000 compounds were called active. What follows is part of a selection rich in actives, with near analogues and random picks from the rest. A number with no mark means an inactive call. Cut-off read from the data, not from the text of the source: active = inhibition mostly above about 10% (no sharp cut-off); inactive = mostly below about 6.7%."}
{"molecular_target": "Protein LANA1 (Human herpesvirus 8 type P (isolate GK18)) (UniProt Q9QR71)", "sequence (Q9QR71 whole entry, looked up)": "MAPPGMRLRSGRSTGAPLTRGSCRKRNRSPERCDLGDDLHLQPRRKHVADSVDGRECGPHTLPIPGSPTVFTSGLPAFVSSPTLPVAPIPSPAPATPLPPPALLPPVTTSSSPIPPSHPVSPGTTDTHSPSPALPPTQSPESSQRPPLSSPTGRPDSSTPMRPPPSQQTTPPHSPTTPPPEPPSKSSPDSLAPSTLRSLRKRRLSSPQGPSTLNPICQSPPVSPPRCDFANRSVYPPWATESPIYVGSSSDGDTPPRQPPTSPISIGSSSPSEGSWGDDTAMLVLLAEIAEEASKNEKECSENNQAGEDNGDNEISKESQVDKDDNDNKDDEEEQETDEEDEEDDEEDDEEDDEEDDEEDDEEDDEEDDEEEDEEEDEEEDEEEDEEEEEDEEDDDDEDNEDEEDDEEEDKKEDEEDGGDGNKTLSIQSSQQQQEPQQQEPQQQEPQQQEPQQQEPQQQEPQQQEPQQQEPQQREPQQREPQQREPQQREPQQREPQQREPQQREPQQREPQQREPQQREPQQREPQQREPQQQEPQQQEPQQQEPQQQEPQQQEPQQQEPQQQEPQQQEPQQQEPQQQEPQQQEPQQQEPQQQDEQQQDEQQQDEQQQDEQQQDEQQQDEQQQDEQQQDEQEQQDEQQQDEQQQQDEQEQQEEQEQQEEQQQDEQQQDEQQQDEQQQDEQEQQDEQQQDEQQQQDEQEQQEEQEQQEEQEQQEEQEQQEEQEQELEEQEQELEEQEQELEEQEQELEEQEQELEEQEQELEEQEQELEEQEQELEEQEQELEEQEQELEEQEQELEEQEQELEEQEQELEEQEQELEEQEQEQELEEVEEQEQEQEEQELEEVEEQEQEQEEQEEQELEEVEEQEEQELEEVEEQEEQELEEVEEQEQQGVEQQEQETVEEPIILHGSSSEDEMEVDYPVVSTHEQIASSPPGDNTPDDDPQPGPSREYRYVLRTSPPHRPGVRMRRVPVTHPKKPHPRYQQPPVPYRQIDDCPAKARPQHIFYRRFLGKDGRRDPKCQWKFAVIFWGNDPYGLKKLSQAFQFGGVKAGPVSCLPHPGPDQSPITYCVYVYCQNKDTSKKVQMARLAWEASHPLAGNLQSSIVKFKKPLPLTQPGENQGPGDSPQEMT", "assay": "blockers of LANA interaction with H2A/H2B – biochemical, FP readout, HTS, primary screen (AID 2629)", "conditions": "cell-free LANA-H2A/H2B peptide, fluorescence polarization, stronger effect = higher value, concentration not given here"}
{"smiles": "Oc1ccccc1CNc1ncc(Br)cc1Br", "inhibition": "-2.38%"}
{"smiles": "COc1ccc(NC(=O)CSc2nc(N)c(-c3ccccc3)c(=O)[nH]2)cc1", "inhibition": "12.1% (active)"}
{"smiles": "Nc1ccn(CC(=O)N2CCN(c3ccccn3)CC2)c(=O)n1", "inhibition": "0.94%"}
{"smiles": "CCN1CCN(C2CCCCC2NS(=O)(=O)c2ccc(Cl)cc2)CC1", "note": "(stereo not drawn)", "inhibition": "16.2% (active)"}
{"smiles": "Cc1cc(N2C(=O)c3ccc(C(=O)NCc4ccccc4)cc3C2=O)no1", "inhibition": "0.191%"}
{"smiles": "CCCCNc1ccc(C(=O)Nc2cccc(C)n2)cc1[N+](=O)[O-]", "inhibition": "-3.43%"}
{"smiles": "CCOc1ccc(CCNC(=O)Nc2ccccc2)cc1OCC", "inhibition": "-1.38%"}
{"smiles": "Cc1cc(C=O)c(C)n1-c1ccc(NC2CCCCC2)c([N+](=O)[O-])c1", "inhibition": "5.17%"}
{"smiles": "CC(C)COC(=O)n1c(=O)oc2ccc(S(=O)(=O)N3CCCCC3)cc21", "inhibition": "2.24%"}
{"smiles": "O=C(/C=C/c1ccc(F)cc1)NC(=S)NNC(=O)c1cccnc1", "inhibition": "1%"}
{"smiles": "O=CN1CCN(C(=O)c2ccc3c(c2)OCO3)CC1", "inhibition": "39.6% (active)"}
{"smiles": "CC(C)(C)n1c(=O)[nH]c2c(c1=O)CCC2", "inhibition": "23.6% (active)"}
{"smiles": "C[C@H](NC(=O)c1ccccc1Cl)C(=O)OCC(=O)N1CCN(c2ccccc2)CC1", "inhibition": "41% (active)"}
{"smiles": "CC(C)C(=O)NC(NC(=S)NC1CCS(=O)(=O)C1)C(Cl)(Cl)Cl", "note": "(stereo not drawn)", "inhibition": "5.16%"}
{"smiles": "CC(C)C1N=C2c3ccccc3N=C(SCC(=O)c3ccc(O)c(O)c3)N2C1=O", "note": "(stereo not drawn)", "inhibition": "13.1% (active)"}
{"smiles": "CC(=O)Nc1ccc(Nc2cc(C)nc(Nc3ccc(NC(C)=O)cc3)n2)cc1", "inhibition": "-0.44%"}
{"smiles": "COc1ccc(Cc2cc(-c3ccc(F)cc3)n[nH]c2=O)cc1", "inhibition": "-1.23%"}
{"smiles": "C=C(C)CNC(=S)/N=c1\\scc(C)n1CC", "inhibition": "3.02%"}
{"smiles": "Cc1ccc2c(c1)-c1c(ssc1=S)C(C)(C)N2C(=O)CN1C(=O)c2ccccc2C1=O", "inhibition": "-1.1%"}
{"smiles": "CC(=O)Nc1ccc(S(=O)(=O)NC2(C(F)(F)F)C(=O)Nc3c2c(=O)[nH]c(=O)n3Cc2ccccc2)cc1", "note": "(stereo not drawn)", "inhibition": "-2.71%"}
{"smiles": "Cn1c(=O)[nH]c(=O)c2c1nc(NCCCn1ccnc1)n2Cc1cccc(Br)c1", "inhibition": "17.2% (active)"}
{"smiles": "Cc1ccc(SC(C)C(=O)NCc2ccc(F)cc2)cc1", "note": "(stereo not drawn)", "inhibition": "-1.45%"}
{"smiles": "O=C(/C=C/Nc1ccc(S(=O)(=O)Nc2cnc3ccccc3n2)cc1)c1cccnc1", "inhibition": "5.47%"}
{"smiles": "CC(C)C(=O)Nc1ccc2c(c1)oc1ccccc12", "inhibition": "0.3%"}
{"smiles": "O=C(Cc1ccc(-c2ccccc2)cc1)NC(c1ccccc1)c1ccccc1", "inhibition": "3.99%"}
{"smiles": "COc1ccccc1NC(=O)C1CCCN1S(=O)(=O)c1ccc(Cl)cc1", "note": "(stereo not drawn)", "inhibition": "-0.219%"}
{"smiles": "COC(=O)c1ccc(CSc2ccc(S(=O)(=O)N3CCCCC3)cn2)cc1", "inhibition": "-0.0946%"}
{"smiles": "CCOC(=O)c1[nH]c2ccc(OC)cc2c1NC(=O)N1CCOCC1", "inhibition": "-1.57%"}
{"smiles": "COc1ccc(S(=O)(=O)N2CCOCC2)cc1NC(=O)CSc1nnc(NC2CC2)s1", "inhibition": "-4.5%"}
{"smiles": "CCOc1ccc(S(=O)(=O)N(CC(=O)O)c2ccccc2)cc1", "inhibition": "18.5%"}
{"smiles": "COc1ccc(-c2onc3ccc(C(C)=O)cc23)cc1", "inhibition": "26.3% (active)"}
{"smiles": "COCCCN1C(=O)C(=O)/C(=C(/O)c2ccc3c(c2)CC(C)O3)C1c1cccnc1", "note": "(stereo not drawn)", "inhibition": "-6.56% and -12.2%"}
{"smiles": "Cc1cccn2c(=O)c(/C=C(\\C#N)S(=O)(=O)c3ccc(Cl)cc3)c(N3CCC(C(N)=O)CC3)nc12", "inhibition": "-0.0722%"}
{"smiles": "O=C(CSc1nnc(-c2ccccc2O)o1)NC1CCCCC1", "inhibition": "3.2%"}
{"smiles": "CCCCN(C)CCCNC(=O)c1cc(-c2cccs2)nc2ccccc12", "inhibition": "-1.81%"}
{"smiles": "O=C(C1=C(O)C(=O)N(Cc2ccccc2)C1c1cccnc1)c1ccco1", "note": "(stereo not drawn)", "inhibition": "10.9% (active)"}
{"smiles": "Cc1cc(C)c(C)c(S(=O)(=O)Nc2cccnc2)c1C", "inhibition": "-0.825%"}
{"smiles": "CCC(=O)Nc1nnc(S(=O)(=O)N2CCCc3ccccc32)s1", "inhibition": "3.1%"}
{"smiles": "CC(=O)c1nnn(-c2ccc(Cl)cc2C#N)c1C", "inhibition": "10.1% (active)"}
{"smiles": "Cn1c(=O)c(=O)n(C)c2cc(S(=O)(=O)NCCN3CCN(c4ccccc4F)CC3)ccc21", "inhibition": "2.45%"}
{"smiles": "CC1Cc2cc(/C(O)=C3\\C(=O)C(=O)N(CCN4CCOCC4)C3c3ccccc3F)ccc2O1", "note": "(stereo not drawn)", "inhibition": "-0.116%"}
{"smiles": "CCOC(=O)N1CCN(CCC(=O)Nc2cc(OC)ccc2OC)CC1", "inhibition": "-0.496%"}
{"smiles": "CCN1C(=O)C(CC(=O)Nc2cc(C)ccc2C)SC1=Nc1ccc(S(N)(=O)=O)cc1", "note": "(stereo not drawn)", "inhibition": "-5.5%"}
{"smiles": "COc1ccc(NC(=O)CSc2nc(SC)ns2)c(OC)c1", "inhibition": "0.787%"}
{"smiles": "CCCC1C(c2ccccc2)C(C#N)(C#N)C2(C#N)CC1(N)NC2=O", "note": "(stereo not drawn)", "inhibition": "182% (active)"}
{"smiles": "S=c1[nH]nc(Nc2ccccc2)s1", "inhibition": "6.41%"}
{"smiles": "CC(C)NC(=O)Nc1cccc2c1O[C@@H](CN(C)S(=O)(=O)c1ccc(F)cc1)[C@@H](C)CN([C@H](C)CO)C2=O", "inhibition": "-0.984%"}
{"smiles": "CN(Cc1ccccc1)C(=O)C1CCCN(c2ncnc3c2nc2n3CCCCC2)C1", "note": "(stereo not drawn)", "inhibition": "-6.07%"}
{"smiles": "CCCCN=C1N/C(=C\\c2ccco2)C(=O)N1c1ccccc1", "inhibition": "-4.75%"}
{"smiles": "Cc1ccc(N/C(N)=N/c2nc(C(F)(F)F)cc(C(F)(F)F)n2)cc1", "inhibition": "1.07%"}
{"smiles": "Cn1c(=O)c2c(nc(NCCNC(=O)c3ccco3)n2Cc2ccccc2F)n(C)c1=O", "inhibition": "0.914%"}
{"smiles": "CC(C)Cn1c(N)c(C(=O)COC(=O)CN2C(=O)C3CC=CCC3C2=O)c(=O)n(C)c1=O", "note": "(stereo not drawn)", "inhibition": "-0.106%"}
{"smiles": "CCOc1ccc(NC(=O)CN(C)C(=O)c2c(C)noc2C)cc1OCC", "inhibition": "-1.42%"}
{"smiles": "CCOC(=O)N1CCN(CC(=O)Nc2ccc(F)cc2)CC1", "inhibition": "-4.74%"}
{"smiles": "O=C(CN1CCc2ccccc2C1)Nc1cccc(S(=O)(=O)N2CCOCC2)c1", "inhibition": "2.86%"}
{"smiles": "CCc1ccc(OCC(=O)NCC(c2ccc(Cl)cc2)N2CCCCC2)cc1", "note": "(stereo not drawn)", "inhibition": "-1.04%"}
{"smiles": "O=C(CN1CCN(c2ncccn2)CC1)Nc1ccccc1C(F)(F)F", "inhibition": "0.982%"}
{"smiles": "Cc1ccc(C)c(NC(=O)COC(=O)CSc2ccccc2)c1", "inhibition": "-1.08%"}
